Bioassay records deposited in PubChem by National Center for Advancing Translational Sciences (NCATS).
nsP2pro primary = inhibitors of chikungunya virus nsP2 protease; Q8JUX6; FRET peptide cleavage, nsP2pro, fluorescence 1 h; Potency, µM (series often up to 24.9 µM), for the others: top-dose activity change, negative = inhibition, most hits filed as inhibitors; 31,000 compounds, 1.1% hits; further: nearly all actives have a fitted effect of over 60% in size
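Purified recombinant nsP2pro (150 nM final) in 10 mM Tris-HCl pH 8.0 with 0.01% Tween 20 was preincubated 15 min at room temperature with compound (7 concentrations, up to 25 uM). FRET peptide 2 substrate (2.5 uM final) was then added; fluorescence was read after 1 h.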
CHIKV nsP2 cell = secondary cell-based test for CHIKV nsP2 protease inhibitors. shares compounds with nsP2pro primary. cell-based CHIKV nsP2 protease reporter assay. Potency, µM (highest dose often 51.1 µM), for the others: top-dose activity change, negative = inhibition, most hits filed as inhibitors. 450 compounds, 10% hits; further: nearly all actives have a fitted effect of over 70% in size
Target sequence (Q8JUX6 220-798 limits assumed): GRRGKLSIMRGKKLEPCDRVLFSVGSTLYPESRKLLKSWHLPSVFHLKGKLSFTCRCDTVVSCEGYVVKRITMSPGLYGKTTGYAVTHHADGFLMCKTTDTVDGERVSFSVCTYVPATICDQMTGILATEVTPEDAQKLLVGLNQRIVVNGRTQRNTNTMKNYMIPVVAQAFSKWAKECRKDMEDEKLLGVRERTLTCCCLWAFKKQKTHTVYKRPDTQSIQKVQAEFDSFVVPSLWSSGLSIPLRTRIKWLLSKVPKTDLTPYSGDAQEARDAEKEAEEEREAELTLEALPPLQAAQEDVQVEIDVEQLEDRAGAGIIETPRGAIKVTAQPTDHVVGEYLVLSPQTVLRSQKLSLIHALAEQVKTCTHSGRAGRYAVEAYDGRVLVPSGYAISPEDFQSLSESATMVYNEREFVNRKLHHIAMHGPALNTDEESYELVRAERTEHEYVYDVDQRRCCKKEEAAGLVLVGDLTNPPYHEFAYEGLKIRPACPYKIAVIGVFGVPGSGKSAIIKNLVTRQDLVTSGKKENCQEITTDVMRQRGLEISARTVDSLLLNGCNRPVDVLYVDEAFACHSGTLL
CHIKV NSP2 FL = selectivity test for CHIKV nsP2 protease inhibitors: full-length NSP2. Full-length CHIKV NSP2 protease enzymatic counterscreen. Potency, µM (highest dose often 50.7 µM), inactives show at the highest dose activity change, negative = inhibition, hits mostly inhibitors. 410 compounds, 39% hits. shares compounds with nsP2pro primary. AID 1964101; further: nearly all actives have a fitted effect of over 65% in size
Furin counterscr = human furin inhibition, counterscreen for nsP2pro inhibitors; Potency, µM (top dose mostly 50.6 µM), for the others: top-dose activity change, negative = inhibition, actives largely listed as inhibitors; 410 compounds, 6% hits; Recombinant human furin enzymatic counterscreen, fluorogenic substrate; AID 1964102; shares compounds with nsP2pro primary
NS23 peptide cs = selectivity test for CHIKV nsP2 protease inhibitors: endogenous NS2/3 peptide; shares compounds with nsP2pro primary; Purified CHIKV nsP2 protease, endogenous NS2/3 peptide cleavage; Potency, µM (top dose mostly 51 µM), inactives show top-dose activity change, negative = inhibition, actives largely listed as inhibitors; 410 compounds, 34% hits; further: nearly all actives have a fitted effect of over 55% in size
Papain counter = inhibits papain in a CHIKV nsP2 protease selectivity counterscreen; shares compounds with nsP2pro primary; Potency, µM (top dose mostly 51 µM), inactives show at the highest dose activity change, negative = inhibition, actives largely listed as inhibitors; 410 compounds, 5% hits; purified papain protease activity, enzymatic inhibition
nsP2pro conf qHTS = confirmation of CHIKV nsP2 protease inhibitors | shares compounds with nsP2pro primary | 410 compounds, 43% hits | CHIKV nsP2 protease enzymatic activity, qHTS | Potency, µM (series often up to 25.5 µM), without a hit: top-dose activity change, negative = inhibition, hits mostly inhibitors; further: nearly all actives have a fitted effect of over 75% in size
HCV NS3 counter = inhibits HCV NS3/4A protease in an nsP2pro selectivity counterscreen | AID 1964106 | Potency, µM (top dose mostly 50.9 µM), most hits filed as inhibitors | HCV NS3/4A protease biochemical counterscreen | 410 compounds, 20% hits | shares compounds with nsP2pro primary; further: nearly all actives have a fitted effect of over 55% in size
* marks the source's active call; other numbers are inactive results; [ ] = dose if it differs, or a comment. The entries come from a sample that favours hits as a whole. The call rests on the fitted dose curve. On the % scale 0 is the no-effect control and ±100 the full control effect; potency means the concentration at half of the fitted maximal effect.

`C/C=C/C=C/[C@@H]1O[C@](O)([C@H](CC)C(=O)NC/C=C/C=C(\C)[C@@H](OC)[C@@H](C)C2OC(/C=C/C=C/C=C(\C)C(=O)c3c(O)cc[nH]c3=O)[C@H](O)[C@@H]2O)[C@H](O)[C@H](O)C1(C)C` (stereo partly drawn) gave nsP2pro primary 5.7%[10 µM].
For Oc1ccc(CCc2ccccc2)c2cccnc12 the results were nsP2pro primary inactive.
`CCOc1ccc(CNC(=O)COc2cc(=O)n(C)c3ccccc23)cc1` gave nsP2pro primary inconclusive and CHIKV nsP2 cell 2.3%.
Cc1ccc(Cl)cc1N1CCN(S(=O)(=O)c2cc(Br)cc3c2N(C(=O)C2CC2)CC3)CC1 was read as nsP2pro primary -13.9%.
CC(C)(C)OC(=O)N1CCC(c2c(C(=O)NCCN3CCc4ccccc4C3)cnn2-c2ccc(F)cc2F)CC1 was read as nsP2pro primary -2.7%.
For COCCO[C@H]1C(=O)N(C2CCN(C(=O)c3cnccn3)CC2)[C@H]1c1ccncc1 the results were nsP2pro primary 3.8%.
`Cc1ccc(S(=O)(=O)Nc2cnccc2C(=O)Nc2nc3ccccc3s2)cc1` gave nsP2pro primary inactive.
For O=C1OC2(c3cc(Br)c(O)cc3Oc3c2cc(Br)c(O)[c]3[Hg])c2ccccc21 (stereo not drawn) the results were nsP2pro primary 336.0%.
`Cc1ccc(NS(=O)(=O)c2ccc(-n3cccn3)cc2)cc1Cl` gave nsP2pro primary -2.7%.
`NC(=O)N1CCC(CC(=O)N2CCC([C@H]3c4ncc(Br)cc4CCc4cc(Cl)cc(Br)c43)CC2)CC1` gave nsP2pro primary 15.0%.
Screening CCc1cc2c(cc3c(=O)n(CC(=O)NCCOC)nc(CC)n32)s1 returned nsP2pro primary 4.8%.
O=C(c1ccsc1)N1CCC2(CCC2N2CCOCC2)CC1 (stereo not drawn) was read as nsP2pro primary inactive.
`CC(=O)c1ccc(-n2c(CCC(=O)O)ccc2-c2cccs2)cc1` gave nsP2pro primary 9.7%.
For COc1ccccc1NS(=O)(=O)c1cc(NC(=O)c2ccccc2)ccc1N1CCCC1 the results were nsP2pro primary -15.1%.
For CCCCCCCCCCCCCCCCCC(=O)OCC(O)CO (stereo not drawn) the results were nsP2pro primary 12.3%.
`c1ccc2c(c1)sc1ccccc12` gave nsP2pro primary 0.3%.
O=C1c2ccccc2C(=O)N1c1ccccc1O was read as nsP2pro primary -3.3%.
Screening CCC(CC)CN1CC2(CCN(C(=O)CCc3nncn3C)CC2)OC1=O returned nsP2pro primary 2.1%.
Screening CN(CCOc1ccc(NS(C)(=O)=O)cc1)CCc1ccc(NS(C)(=O)=O)cc1 returned nsP2pro primary 3.5%.
Cc1cc(OC2CN(C(=O)c3ccccn3)C2)ccc1F was read as nsP2pro primary -5.0%[39.2 µM].
C=C1C(=O)O[C@@H]2CC(C)=C([C@@H](C)CCCO)[C@@H](OC(=O)C(C)C)[C@H]12 was read as nsP2pro primary 47.8%.
O=S(=O)(Nc1ccc2ccccc2c1)c1ccc(NCc2cccc(Cl)c2O)cc1 was read as nsP2pro primary 3.8%.
`COc1ccc(NC(=O)[C@H]2O[C@@H]3OC(C)(C)O[C@@H]3[C@H]3OC(C)(C)O[C@H]32)c(OC)c1` gave nsP2pro primary -6.9%.
Screening CC1=C2C3OC(=O)C(C)C3(O)CCC2(C)CCC1 (stereo not drawn) returned nsP2pro primary -6.5%.
COCC1(CNCC2CCCC2)C[C@@H](O)[C@@H](O)C1 (stereo partly drawn) was read as nsP2pro primary -2.3%[39.2 µM].
CCCS(=O)(=O)Nc1ccc2n(c1=O)C[C@H]1C[C@@H]2CN(C(=O)c2ccc(-c3ccccc3)cc2)C1 was read as nsP2pro primary inconclusive, CHIKV nsP2 cell -1.8%, CHIKV NSP2 FL inconclusive, Furin counterscr -8.1%, NS23 peptide cs inconclusive, Papain counter -7.9%, nsP2pro conf qHTS -3.5% and HCV NS3 counter inconclusive.
Screening O=C(O)c1ccc(O)c2ncc(-c3n[nH]nc3-c3ccccc3)cc12 returned nsP2pro primary inactive.
`COCCCNC(=O)c1cnn(-c2ccc(F)cc2F)c1C1CCNCC1` gave nsP2pro primary 51.7%, CHIKV nsP2 cell 5.4%, CHIKV NSP2 FL 16.3µM*, Furin counterscr -5.9%, NS23 peptide cs inconclusive, Papain counter -4.0%, nsP2pro conf qHTS inconclusive and HCV NS3 counter inconclusive.
`Cc1cnc(CCNC(=O)C2(c3ccccc3)CC2)n1Cc1ccccc1` gave nsP2pro primary inactive.
For Cc1cc(C)cc(NCc2nnc3n2CCCCC3)c1 the results were nsP2pro primary -23.4%.
Screening Cc1ccc(-c2cc(C(=O)Nc3ccc(S(=O)(=O)N(C)C)cc3)c3ccccc3n2)cc1C returned nsP2pro primary 1.9%.
Screening O=C(Nc1ccc(Cl)c(-c2nc3cc(Cl)ccc3o2)c1)c1cc([N+](=O)[O-])ccc1N1CCOCC1 returned nsP2pro primary -11.7%.
For Cc1ccc(N2CCN(CCC3NC(=O)c4ccccc43)CC2)cc1C (stereo not drawn) the results were nsP2pro primary -17.0%.
`Cn1cc(CNC(=O)c2ccc(S(=O)(=O)N[C@@H]3CCNC3)cc2)cn1` gave nsP2pro primary -8.9%.
Screening Cc1cc(C)nc(NC(=S)N2CCN(c3cncs3)CC2)c1 returned nsP2pro primary 2.2%.
`N#Cc1ccc(-c2ccc(CNc3ccc(N4CCC(C(F)(F)F)CC4)cc3)o2)cc1` gave nsP2pro primary 2.82µM*, CHIKV nsP2 cell -12.6%, CHIKV NSP2 FL inconclusive, Furin counterscr -3.6%, NS23 peptide cs -14.9%, Papain counter -22.3%, nsP2pro conf qHTS inconclusive and HCV NS3 counter inconclusive.
`Cc1ccc(Nc2ncc(C(=O)Nc3ccc(F)cc3F)c3ccccc23)cc1Cl` gave nsP2pro primary -23.1%.
